An excerpt weighted towards active compounds, which were near 3.6% of everything screened.
Wnt bcat act = Wnt/beta-catenin pathway activation | AID 743398 | Wnt/beta-catenin reporter cell assay, activator, plate reader | 1.2% of 300,000 active | activation, % at 9.35 µM; in the data active means activation above about 30%, passing the limit was not always enough; inconclusive means no clear call, values can overlap the other calls;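 further: 0% = neutral control wells and 100% = positive control wells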
esBAF inh = inhibitors of esBAF chromatin remodeling in mouse ES cells; Bmi1-luciferase knock-in reporter, 24 h; 100% = twice the neutral-well signal; reporter increase, % at 12.5 µM; 2% of 350,000 active; in the data active means activation above about 40%; inconclusive means no clear call, values can overlap the other calls;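 further: 0% = median of the plate's neutral control wells and 100% = double that signal; a rise in the Bmi1 reporter signal indicates esBAF inhibition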
PHOSPHO1 inh = blocks human PHOSPHO1 phosphatase activity; Q8TCT1; inhibition, % at 13.3 µM; 1.1% of 290,000 active; AID 1565; recombinant PHOSPHO1, absorbance phosphatase assay; in the data active means inhibition above about 60%
MITF act = increases MITF-driven TRPM1 promoter luciferase signal. SK-MEL-5 TRPM1-promoter luciferase, 24 h; % of positive control, neutral wells = 0. activation, % at 12.5 µM. 0.75% of 300,000 active;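 active means mean activation of at least 80% with every replicate also reaching 80%; inconclusive means mean reaches 80% but some replicate falls short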;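 further: 0% = neutral control wells and 100% = parthenolide positive control wells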
A3G deaminase = inhibitors of human APOBEC3G DNA deaminase | Q9HC16 | recombinant A3G, ssDNA deamination FAM/TAMRA fluorescence | inhibition, % at 20 µM | 0.28% of 330,000 active | AID 493012;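 active means inhibition of at least 40% at 20 µM, with no more than 30% in the related APOBEC3A deaminase screen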;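 further: plate controls were DMSO wells with A3G for no effect and wells lacking A3G enzyme for full effect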
Target sequence (Q9HC16 whole entry, looked up): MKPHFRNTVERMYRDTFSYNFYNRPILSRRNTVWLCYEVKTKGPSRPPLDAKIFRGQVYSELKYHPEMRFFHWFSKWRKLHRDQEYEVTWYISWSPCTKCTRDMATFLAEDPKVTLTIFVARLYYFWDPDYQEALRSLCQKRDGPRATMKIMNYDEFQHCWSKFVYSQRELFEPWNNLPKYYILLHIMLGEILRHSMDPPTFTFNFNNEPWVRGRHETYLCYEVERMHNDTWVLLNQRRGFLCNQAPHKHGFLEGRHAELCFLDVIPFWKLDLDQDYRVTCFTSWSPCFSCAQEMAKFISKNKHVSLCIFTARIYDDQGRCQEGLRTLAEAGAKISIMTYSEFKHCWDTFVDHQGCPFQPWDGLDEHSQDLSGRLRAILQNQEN
A3A deaminase = inhibitors of human APOBEC3A DNA deaminase; 0.41% of 330,000 active; inhibition, % at 20 µM; recombinant A3A, FAM/TAMRA ssDNA deamination fluorescence;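 active means at least 40% inhibition at 20 µM here, with at most 30% in a related deaminase screen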;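 further: plate controls were A3A with DMSO for no effect and wells lacking A3A enzyme for full effect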
Target sequence (P31941 whole entry, looked up): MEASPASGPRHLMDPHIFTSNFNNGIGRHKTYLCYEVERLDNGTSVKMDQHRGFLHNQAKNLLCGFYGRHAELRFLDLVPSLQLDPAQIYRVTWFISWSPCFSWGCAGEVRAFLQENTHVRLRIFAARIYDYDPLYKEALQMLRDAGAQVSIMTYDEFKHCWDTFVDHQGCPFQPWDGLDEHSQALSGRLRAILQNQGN
* = called active by the depositor; ! = not active in a repeat.

Results for Cc1cc(C)cc(NC(=O)C2CCN(C(=O)[C@@H]3Cc4ccccc4CN3)CC2)c1 ?
Wnt bcat act: 2; esBAF inh: 4; PHOSPHO1 inh: 30; MITF act: -11; A3G deaminase: -7; A3A deaminase: -7

Results for COc1ccc2cc(-c3csc(-c4cccnc4)n3)ccc2c1 ?
esBAF inh: 59*; PHOSPHO1 inh: 18; MITF act: inconclusive; A3G deaminase: -10; A3A deaminase: -3

What do the screens show for `N#Cc1ccc(C(=O)NC2CCCCCCC2)cc1`?
Wnt bcat act: 2; esBAF inh: 53*; PHOSPHO1 inh: 37; MITF act: 107*; A3G deaminase: -8; A3A deaminase: -2

Results for CC(C)NC(=O)N(C)C[C@H]1Oc2ccc(NC(=O)Cc3cn(C)c4ccccc34)cc2CC(=O)N([C@@H](C)CO)C[C@@H]1C ?
esBAF inh: -3

How did Cc1cc2ncc(-c3ccccc3)nc2cc1C do in these assays?
Wnt bcat act: 45*; esBAF inh: -12; MITF act: 37; A3G deaminase: -5; A3A deaminase: -3

What do the screens show for `C[C@]12CC[C@H]3C(=CCc4cc(O)ccc43)[C@@H]1CCC2=O`?
Wnt bcat act: 0; esBAF inh: 31*!; PHOSPHO1 inh: 6; MITF act: 37; A3G deaminase: -2; A3A deaminase: -3

Results for Cc1ccc(/C=N/NC(=O)CNC(=O)c2cccs2)cc1 ?
Wnt bcat act: 4; esBAF inh: -4; PHOSPHO1 inh: 66*; MITF act: 15; A3G deaminase: -2; A3A deaminase: -5

How did O=C(Nc1nc2c(F)cccc2s1)c1ccco1 do in these assays?
Wnt bcat act: 43*; esBAF inh: 31; PHOSPHO1 inh: 15; MITF act: 59; A3G deaminase: 2; A3A deaminase: 2

Results for Cc1cccc(C2Nc3ccccc3C(=O)N2c2ccccc2)n1 (stereo not given) ?
Wnt bcat act: 0; esBAF inh: 2; PHOSPHO1 inh: -25; MITF act: -9; A3G deaminase: 3; A3A deaminase: 2

How did Cc1noc(C)c1NC(=O)Nc1ccc2c(c1)C(=O)N([C@@H](C)CO)C[C@@H](C)[C@H](CN(C)Cc1ccc3c(c1)OCO3)OCCCC[C@H](C)O2 do in these assays?
esBAF inh: -6

How did NC(=O)c1ccsc1NC(=O)CN1C(=O)NC2(CCCCC2)C1=O do in these assays?
Wnt bcat act: 1; esBAF inh: 0; MITF act: -2; A3G deaminase: 3; A3A deaminase: 2

How did CCCCCSc1nnc(-c2cc(Br)ccc2N)c(=O)[nH]1 do in these assays?
Wnt bcat act: -6; esBAF inh: 3; PHOSPHO1 inh: 95*; A3G deaminase: -1; A3A deaminase: -2

What do the screens show for `CC1CCc2c(sc(/N=C/c3ccco3)c2C(N)=O)C1` (stereo not given)?
Wnt bcat act: 45*; PHOSPHO1 inh: 20; A3G deaminase: -1; A3A deaminase: -2

What do the screens show for `O=C(N/N=C\c1ccco1)Nc1cccc(Cl)c1`?
Wnt bcat act: 48*; PHOSPHO1 inh: -57; MITF act: 64; A3G deaminase: -5; A3A deaminase: -2

What do the screens show for `COCC(=O)N(C)C[C@H]1Oc2cc(C#C[C@H](C)O)ccc2S(=O)(=O)N([C@H](C)CO)C[C@@H]1C`?
esBAF inh: 0

What do the screens show for `COCCNc1oc(-c2ccc(Cl)cc2)nc1C#N`?
Wnt bcat act: 43*; PHOSPHO1 inh: 12; MITF act: 81*; A3G deaminase: -4; A3A deaminase: -3

Results for O=[N+]([O-])c1ccc(-c2cn(-c3ccccc3)c(=S)[nH]2)cc1 ?
Wnt bcat act: 49*; PHOSPHO1 inh: -4; MITF act: 14; A3G deaminase: -3; A3A deaminase: 0

What do the screens show for `COc1ccc(C(=O)Nc2ccc3c(c2)C(=O)N(C)C[C@@H](OC)[C@H](C)CN(C)[C@@H](C)CO3)cc1`?
esBAF inh: 1

Results for O=C(Cc1cccs1)Nc1ccc(S(=O)(=O)Nc2ncccn2)cc1 ?
PHOSPHO1 inh: 28; MITF act: 9; A3G deaminase: 14; A3A deaminase: 36

Results for O=C1c2ccccc2NC(c2ccccc2)N1Cc1ccco1 (stereo not given) ?
esBAF inh: 62*; PHOSPHO1 inh: -4; MITF act: -2; A3G deaminase: -4; A3A deaminase: -1

How did CC1=C(C(=O)OCc2ccccc2)N2C(=O)[C@@H](NC(=O)COc3ccccc3)[C@H]2SC1 do in these assays?
Wnt bcat act: -3; esBAF inh: -2; PHOSPHO1 inh: -19; MITF act: 17; A3G deaminase: -10; A3A deaminase: -7

Results for C[C@@H]1CCCCO[C@H](CN(C)CC2CCCCC2)[C@H](C)CN([C@@H](C)CO)C(=O)c2cc(NS(=O)(=O)c3ccccc3)ccc2O1 ?
esBAF inh: -4

How did Nc1c(C(=O)Nc2ccc3c(c2)OCCO3)nnn1Cc1ccc(Cl)cc1 do in these assays?
Wnt bcat act: 44*; esBAF inh: 114*; MITF act: 130*; A3G deaminase: -2; A3A deaminase: -2

What do the screens show for `CO[C@@H]1CN(C)C(=O)c2cc(NC(=O)C3CC3)ccc2OC[C@@H](C)N(C(=O)CN(C)C)C[C@@H]1C`?
esBAF inh: 2

Results for Cc1ccccc1Nc1nc(N)nc(CSc2nnnn2C)n1 ?
Wnt bcat act: 0; esBAF inh: 56*; PHOSPHO1 inh: 1; MITF act: 46; A3G deaminase: -12; A3A deaminase: 0

How did CC(C)c1cn(CC[C@@H]2CC[C@@H](NC(=O)Nc3cc(Cl)cc(Cl)c3)[C@H](CO)O2)nn1 do in these assays?
esBAF inh: -9

How did C[C@@H]1CN([C@@H](C)CO)C(=O)Cc2cc(NC(=O)NC3CCCCC3)ccc2O[C@H]1CN(C)Cc1ccc2c(c1)OCO2 do in these assays?
esBAF inh: 1

What do the screens show for `CCC1CCc2c(sc(NC(=O)c3ccco3)c2C(N)=O)C1` (stereo not given)?
Wnt bcat act: 37*; esBAF inh: 60*; PHOSPHO1 inh: -14; A3G deaminase: -6; A3A deaminase: -1

Results for Cc1ccc(C(=O)CSc2ncn[nH]2)cc1 ?
esBAF inh: 9; PHOSPHO1 inh: 97*; MITF act: 24; A3G deaminase: -4; A3A deaminase: -1

How did CCOc1ccc(CN(C(=O)c2ccccn2)c2ccc(OC)c(Cl)c2)cc1 do in these assays?
Wnt bcat act: 3; esBAF inh: 46*; PHOSPHO1 inh: -148; MITF act: 21; A3G deaminase: -8; A3A deaminase: 0

What do the screens show for `C[C@H](CO)N1C[C@H](C)[C@H](CN(C)C(=O)C2CCOCC2)Oc2ncc(-c3cccnc3)cc2C1=O`?
esBAF inh: -5

Results for O=C(NC1CCCC1)c1cc2cc(Br)ccc2o1 ?
Wnt bcat act: inconclusive; esBAF inh: 69*; PHOSPHO1 inh: 16; MITF act: inconclusive; A3G deaminase: -2; A3A deaminase: 7
